Measured values as given in PubChem BioAssay AID504941 (Broad Institute, 2011).
Among all 1,200 compounds or so, about 170 (14%) were called active. How the calls were made is not given here. The list is a sample of the results. Measured potencies and affinities stand elsewhere.

Assay: E. coli Tat export inhibitors, dose response, cherry-pick, set 2, plate reader (AID 504941)
Conditions: E. coli Tat transport reporter; series mostly up to 38 µM

outcome, inactive:
O=c1cc(O)nc[nH]1
CC1(C)CC(=O)C/C(=N\NC(=O)CCc2ccc(S(=O)(=O)N3CCOCC3)cc2)C1
CCc1ccc2c(CSc3nnnn3C)cc(=O)oc2c1
COc1cccc(COC(=O)C2CC(=O)N(Cc3ccco3)C2)c1OC (configuration not stated)
O=c1[nH]c(N2CCCCC2)nc2c1CCCC2
S=c1nc(-c2ccccc2Br)[nH][nH]1
CCOC(=O)N1CCN(c2ccc(C(=O)CC)cc2F)CC1
CN(C)c1nc(SCC#N)nc(N2CCOCC2)n1
CCCC(=O)NC1=C(C#N)C2(CCCC2)Cc2ccccc21
c1ccc(CC2=NCCN2)cc1
O=C(Nc1cccc(NC(=O)c2ccco2)c1)c1ccccc1
O=S(=O)(/N=C(/Nc1ccccc1)c1ccccc1)c1cccs1
N#Cc1ccccc1CSc1ccccn1
O=C1CCCN1Cc1ccccc1
COc1ccc(Cl)cc1S(=O)(=O)Nc1noc2ccccc12
Nc1ccccc1C(=O)NCC1(c2ccccc2)CCCC1
Cc1ccccc1Nc1nnc(C)c(=O)[nH]1
Cc1ccc(C(=O)N2CCCC(CCC(=O)NCc3ccc(F)c(F)c3)C2)cn1 (configuration not stated)
CCCc1cc(=O)oc2cc(OCC(=O)N(C)C)c(Cl)cc12
C#CCNC(=O)C1=C[C@H](c2csc3ccccc23)[C@@H](CCCO)[C@H](OCC)O1
COc1cc(OC)cc(C(=O)N(CN2CCCC2=O)c2ccccc2OC)c1
CCOCCCNC(=S)NCCNc1nc2ccc(C)cc2cc1C#N
Cc1ccsc1C1C(C#N)=C(N)OC2=C1C(=O)CC(C)C2 (configuration not stated)
CC(=O)N(Cc1ccc(F)cc1)c1cccc(C)c1C
Cc1ccc(NC(=O)C(c2ccc(Cl)cc2)N2CCCCC2)cc1 (configuration not stated)
Cc1cc(C(=O)N2CCN(c3ccccc3)CC2)no1
Cc1cc(C)n2nc(SC(C)C(=O)N3CC(C)OC(C)C3)nc2n1 (configuration not stated)
CC1=C(C#N)C(c2cn(-c3ccccc3)nc2-c2cccs2)C(C#N)=C(C)N1
Cc1nc2ncnn2c(C)c1CCC(=O)N1CCCCC1
CCNC(=O)OCC12CC3CC(CC(C3)C1)C2
CCOc1ccccc1NC(=O)NCc1ccc2c(c1)OCO2
O=C1CN(C(=O)COC(=O)c2cc(S(=O)(=O)N3CCOCC3)ccc2Cl)c2ccccc2N1
Cc1ccc(-c2n[nH]c3c2C(c2ccccc2)N(c2ccc(C(=O)O)cc2)C3=O)cc1 (configuration not stated)
COc1ccc(CN2CCN(C(=O)C3CCC(CNS(=O)(=O)c4ccccc4)CC3)CC2)c(OC)c1OC (configuration not stated)
Cc1nn(-c2ccccc2)c2nc3c(cc12)C(=O)CCC3
CC(=O)c1ccc(NC(=O)CSc2nc(N3CCOCC3)nc(N3CCOCC3)n2)cc1
COc1ccc(-n2c(Cc3cccn3C)nnc2SCC(=O)Nc2ccc(C(C)=O)cc2)cc1
Cc1ccc(-c2nc3ccccc3s2)cc1NC(=S)NC(=O)c1cccc2ccccc12
COc1ccc(-c2nc3ccccc3o2)cc1NC(=O)c1ccc(Br)o1
Cc1cc(NC(=O)C2CC2)ccc1NC(=O)c1cccs1
CC1=NN(c2ccccc2)C(=O)C1c1ccccc1 (configuration not stated)
O=C(NCCOC(=O)c1cccs1)c1cccnc1
CCOC(=O)CNC(=O)c1ccccc1
CCOC(=O)CNS(=O)(=O)Cc1ccccc1
Cc1cc2ncn(CCOc3ccccc3)c2cc1C
COc1ccc(/C=C(/NC(=O)c2cccc([N+](=O)[O-])c2)C(=O)O)cc1OC
CC(C)(C)OC(=O)N(CCc1ccccc1)Cc1cccc(OCc2cccc(NC(=O)/C=C/c3ccccc3)c2)c1
O=C(Nc1cccnc1Cl)c1noc2c1CCc1ccccc1-2
Cc1ccc(CN(C(=O)c2sc3ccccc3c2Cl)C2CCS(=O)(=O)C2)cc1 (configuration not stated)
COc1ccccc1-n1nc(C(=O)Nc2ccc3c(c2)OCO3)c2ccccc2c1=O
C=CCNC(=O)c1ccccc1NC(=O)Nc1ccccc1
COCCN(C(=S)Nc1c(C)cc(C)cc1C)C(C)c1cccnc1 (configuration not stated)
CCOCCCNC(=O)c1ccc(Cn2c(=S)[nH]c3c([nH]c4ccc(OC)cc43)c2=O)cc1
CCOC(=O)Cc1c[nH]c2ccc([N+](=O)[O-])cc12
O=C(/C=C/c1ccccc1)Nc1cc(S(=O)(=O)N2CCOCC2)ccc1N1CCCC1
COc1ccc(N=C2SC(C(=O)O)CC(=O)N2Cc2ccc(OC)c(OC)c2)cc1 (configuration not stated)
CNC(=O)C1CCN(S(=O)(=O)c2c(C)noc2/C=C/c2cccc(OC)c2)CC1
COc1cc(/C=N/NC(=O)c2ccccn2)ccc1OC(=O)c1ccc(Br)cc1
COc1ccc([N+](=O)[O-])cc1/C=N/NC(=O)Cc1ccccc1
C=CCNC(=S)Nc1cccc2[nH]ncc12
O=C(O)c1cn(-c2ccc(F)cc2)c2cc(N3CCNCC3)c(F)cc2c1=O
CN1C2CCC1CC(NS(=O)(=O)c1cc(Cl)c(Cl)cc1Cl)C2 (configuration not stated)
CCCCSc1nc2c(c(=O)[nH]c(=O)n2C)n1CCc1ccccc1
O=C(CCc1nc2ccccc2c(=O)[nH]1)OCC(=O)c1cccc(Cl)c1
COc1ccc(S(=O)(=O)N2CCOCC2)cc1NC(=O)c1ccc2c(c1)OCO2
CCOc1ccc(S(=O)(=O)N2CCCCC2)cc1NC(=O)CN1C(=O)NC(CC)(c2ccccc2)C1=O (configuration not stated)
Cc1c(C)c2c(C)nn(-c3ccccc3)c2[nH]c1=O
CC(C)(C)c1nn2cnnc2n(/N=C/c2cccc3ccccc23)c1=O
CCOC(=O)c1c(N/C=C(\C#N)c2nc(-c3ccc(OC(C)=O)cc3)cs2)sc2c1CCC2
CCc1nc2cc3sc(CC)nc3cc2s1
CC(C)c1ccc(NC(=O)c2snc3ccc(Cl)cc23)cc1
Cc1ccc(C(=O)Nc2nc(C)c(C(=O)Nc3ccc4c(c3)CCC4)s2)cc1
